Assay results from the supplement of paper PMC13380429.

Columns and labels:
[1] = test system: Vero E6 infected with SARS-CoV-2; assay: morphology score (similarity to uninfected cells); higher = more like uninfected cells; conditions: 24 h
[2] = test system: Vero E6 infected with SARS-CoV-2; assay: SARS-CoV-2 infection rate relative to infected DMSO; higher = more infection, active = 60 or less; conditions: 24 h

| Structure (SMILES) | morphology score [1] | SARS-CoV-2 infection rate [2] |
| --- | --- | --- |
| CC(C)NC(=O)COc1cccc(-c2nc(Nc3ccc4[nH]ncc4c3)c3ccccc3n2)c1 (0.833333 µM) | -0.0169 | 106% (inactive) |
| CC(=O)OC[C@H]1O[C@@H](n2ccc(=O)[nH]c2=O)[C@H](OC(C)=O)[C@@H]1OC(C)=O [uridine-triacetate] (10 µM) | -0.0249 | 112% (inactive) |
| O=[N+]([O-])O[C@@H]1CO[C@H]2[C@@H]1OC[C@@H]2O [isosorbide-mononitrate] (10 µM) | -0.103 | 110% (inactive) |
| CC(C)n1cnc2c(NCCc3ccc(O)cc3)nc(-c3csc4ccccc34)nc21 [stemregenin-1] (10 µM) | 0.692 | 67% (inactive) |
| CC[C@@H]1C(=O)N(C)c2cnc(Nc3ccc(C(=O)N[C@H]4CC[C@H](N5CCN(CC6CC6)CC5)CC4)cc3OC)nc2N1C(C)C [volasertib] (10 µM) | -0.314 | 104% (inactive) |
| CNC(=O)c1cnn(-c2nc(N)c3ncn([C@@H]4O[C@H](CO)[C@@H](O)[C@H]4O)c3n2)c1 [regadenoson] (10 µM) | -0.0309 | 111% (inactive) |
| O=c1[nH]cnc2nc[nH]c12 [hypoxanthine] (10 µM) | 0.0617 | 108% (inactive) |
| COc1ccc(-c2sc(NC(=O)C(C)(C)C)nc2C)cc1S(=O)(=O)Nc1ccc(O)cc1 [PI4KIII-beta-inhibitor-1] (10 µM) | 0.325 | 66% (inactive) |
| CCOc1ccc(S(=O)(=O)O)c2cccnc12 [actinoquinol] (10 µM) | 0.0631 | 112% (inactive) |
| NCCc1c[nH]c2ccc(C(N)=O)cc12 [5-carboxamidotryptamine] (10 µM) | 0.0259 | 103% (inactive) |
| C[C@@H]1O[C@@H](OC[C@H]2O[C@@H](Oc3c(-c4ccc(O)c(O)c4)oc4cc(O)cc(O)c4c3=O)[C@H](O)[C@@H](O)[C@@H]2O)[C@H](O)[C@H](O)[C@H]1O [rutin] (10 µM) | -0.197 | 112% (inactive) |
| CCCC[C@]1(CC)CS(=O)(=O)c2cc(CNC(CC(=O)O)CC(=O)O)c(OC)cc2[C@@H](c2ccccc2)N1 (10 µM) | 0.0912 | 90.5% (inactive) |
| Cc1ccc(C(=O)Nc2cccc(C(F)(F)F)c2)cc1Nc1nc(-c2cccnc2)nc2c1cnn2C (10 µM) | -0.0613 | 74% (inactive) |
| COC(=O)C1=C(C)NC(C)=C(C(=O)OCCCN2CCC(c3ccccc3)(c3ccccc3)CC2)[C@@H]1c1cccc([N+](=O)[O-])c1 [dexniguldipine] (0.833333 µM) | 0.134 | 97.5% (inactive) |
| O=C(O)c1cc(O)c2ccc(Cl)cc2n1 [7-chlorokynurenic-acid] (10 µM) | 0.0315 | 110% (inactive) |
| CCOc1ccc2nc(SCCN3CCOCC3)[nH]c2c1 [afobazole] (10 µM) | -0.0209 | 111% (inactive) |
| O=C(O)/C=C(/CC(=O)O)C(=O)O [cis-aconitic-acid] (10 µM) | -0.118 | 110% (inactive) |
| CCCCCCCCCCOc1cc2c(O)c(C(=O)OCC)cnc2cc1OCC [decoquinate] (10 µM) | 0.147 | 101% (inactive) |
| C[C@@H](N)Cc1c[nH]c2ccc(O)cc12 [alpha-methylserotonin] (10 µM) | 0.251 | 97% (inactive) |
| CN1CCCC(n2nc(Cc3ccc(Cl)cc3)c3ccccc3c2=O)CC1 (stereo unspecified) [azelastine] (10 µM) | 0.458 | 72% (inactive) |
| O=C(N[C@@H]1CC[C@@H](c2cccc(F)c2F)CN(CC(F)(F)F)C1=O)N1CCC(n2c(=O)[nH]c3ncccc32)CC1 [telcagepant] (10 µM) | 0.0561 | 102% (inactive) |
| COc1ccc2nc3ccc(Cl)cc3c(SCCCN)c2c1 (10 µM) | 0.0488 | 91.5% (inactive) |
| C[N+]1(C)[C@@H]2C[C@@H](OC(=O)C(O)(c3cccs3)c3cccs3)C[C@H]1[C@@H]1O[C@@H]12 [tiotropium] (10 µM) | 0.0776 | 100% (inactive) |
| Cc1n[nH]c(C)c1Cc1sc2c(c1C(=O)N1C[C@H](O)CO1)c(=O)n(C)c(=O)n2CC(C)C (10 µM) | 0.0657 | 106% (inactive) |
| COc1ccc(C(C)(C)C)cc1CN[C@H]1C2CCN(CC2)[C@H]1C(c1ccccc1)c1ccccc1 [maropitant] (0.833333 µM) | 0.103 | 104% (inactive) |
| CN1Cc2ccccc2[C@@H]2c3cccc4[nH]cc(c34)C[C@H]21 (10 µM) | 0.609 | 95.5% (inactive) |
| O=C(O)/C=C/c1ccc(-c2ccc(O)c(C34CC5CC(CC(C5)C3)C4)c2)cc1 [adarotene] (10 µM) | 0.00299 | 100% (inactive) |

| Structure (SMILES) | morphology score [1] | SARS-CoV-2 infection rate [2] |
| --- | --- | --- |
| Nc1nnc(-c2cccc(Cl)c2Cl)c(N)n1 [lamotrigine] (10 µM) | 0.0194 | 110% (inactive) |
| CC(=O)N[C@H](Cc1ccc2ccccc2c1)C(=O)N[C@H](Cc1ccc(Cl)cc1)C(=O)N[C@H](Cc1cccnc1)C(=O)N[C@@H](CO)C(=O)N[C@@H](Cc1ccc(O)cc1)C(=O)N[C@H](CCCNC(N)=O)C(=O)N[C@@H](CC(C)C)C(=O)N[C@@H](CCCNC(=N)N)C(=O)N1CCC[C@H]1C(=O)N[C@H](C)C(N)=O [cetrorelix] (10 µM) | 0.394 | 79.5% (inactive) |
| OC(c1ccccc1)C1CCN(CCc2ccccc2)CC1 (stereo unspecified) (10 µM) | -0.103 | 106% (inactive) |
| c1ccc(Oc2nc(NC3CCCCC3)c3[nH]cnc3n2)cc1 (0.833333 µM) | 0.191 | 104% (inactive) |
| COc1cc2c(cc1-c1c(C)noc1C)ncc1[nH]c(=O)n([C@H](C)c3ccccn3)c12 (10 µM) | -0.154 | 112% (inactive) |
| COC(=O)c1c(C)[nH]c(C)c1C(=O)c1ccccc1Cc1ccccc1 (10 µM) | -0.254 | 118% (inactive) |
| C[C@@H]1O[C@@H](O[C@H]2[C@H](Oc3cc(O)c(C(=O)CCc4ccc(O)cc4)c(O)c3)O[C@H](CO)[C@@H](O)[C@@H]2O)[C@H](O)[C@H](O)[C@H]1O [naringin-dihydrochalcone] (10 µM) | 0.0437 | 107% (inactive) |
| Cn1c(=O)c(F)c(Nc2ccc(I)cc2F)c2c(=O)n(C[C@@H](O)CO)cnc21 (0.833333 µM) | -0.0443 | 109% (inactive) |
| CC(C)C[C@H](NC(=O)[C@H](CCCCN)NC(=O)[C@H](CCCNC(=N)N)NC(=O)[C@H](C)NC(=O)[C@H](CO)NC(=O)[C@H](CCCCN)NC(=O)[C@H](CCCNC(=N)N)NC(=O)[C@H](C)NC(=O)CNC(=O)[C@@H](NC(=O)[C@H](Cc1ccccc1)NC(=O)CNC(=O)CNC(=O)[C@@H](N)Cc1ccccc1)[C@@H](C)O)C(=O)N[C@@H](C)C(=O)N[C@@H](CC(N)=O)C(=O)N[C@@H](CCC(N)=O)C(=O)O [orphanin-fq] (10 µM) | 0.0454 | 112% (inactive) |
| CC[C@@H]1/C=C(\C)C[C@H](C)C[C@H](OC)[C@H]2O[C@@](O)(C(=O)C(=O)N3CCCC[C@H]3C(=O)O[C@H](/C(C)=C/[C@@H]3CC[C@@H](O)[C@H](OC)C3)[C@H](C)[C@@H](O)CC1=O)[C@H](C)C[C@@H]2OC [ascomycin] (10 µM) | 0.0662 | 100% (inactive) |
| CCn1c(=O)/c(=C2\Sc3ccccc3N2C)s/c1=C\c1cccc[n+]1CC (10 µM) | 0.136 | 106% (inactive) |
| CC(C)Oc1cccc(-n2c(CCc3c[nH]c4ccc(Br)cc34)nc3ccccc3c2=O)c1 (10 µM) | 0.149 | 93% (inactive) |
| O=C(O)C1=CO[C@@H](O[C@@H]2O[C@H](CO)[C@@H](O)[C@H](O)[C@H]2O)[C@@H]2C(CO)=CC[C@H]12 [Geniposidic acid] (10 µM) | -0.163 | 114% (inactive) |
| Cc1cc(-c2nncc3c(C(C)(C)C)c(OCc4ncnn4C)nn23)no1 (10 µM) | 0.149 | 95% (inactive) |
| Nc1n[nH]c2nnc(-c3c(-c4ccccc4)nn4ccccc34)cc12 (10 µM) | 0.264 | 103% (inactive) |
| Cc1cc(C(=O)N2Cc3cnn(C)c3Nc3ccccc32)ccc1CNC(=O)N1CCC[C@H]1C(=S)N1CCCN(C)CC1 (10 µM) | 0.0545 | 110% (inactive) |
| Oc1noc2c1CCNC2 [gaboxadol] (10 µM) | 0.0535 | 106% (inactive) |
| NC1CCN(c2c(F)cc3c(=O)c(C(=O)O)cn(C4CC4)c3c2Cl)C1 (stereo unspecified) [clinafloxacin] (10 µM) | 0.187 | 112% (inactive) |
| C=CCNC1=C2C[C@@H](C)C[C@H](OC)[C@H](O)[C@@H](C)/C=C(\C)[C@H](OC(N)=O)[C@@H](OC)/C=C\C=C(/C)C(=O)NC(=CC1=O)C2=O [tanespimycin] (10 µM) | -0.0472 | 114% (inactive) |
| COc1cc2ncnc(Nc3ccc(O)c(Br)c3)c2cc1OC (10 µM) | -0.194 | 103% (inactive) |
| CC(C)(N)Cc1ccccc1 [phentermine] (10 µM) | -0.154 | 118% (inactive) |
| O=C(Nc1ccc(Oc2ccc(Cl)cn2)c(Cl)c1)c1ccccn1 (10 µM) | 0.0983 | 102% (inactive) |
| COc1ccc(C(=O)C2CCN(CC(=O)N(Cc3nc4c(c(=O)[nH]3)COCC4)CC3CC3)CC2)cc1 (10 µM) | 0.165 | 102% (inactive) |
| CN1CCN(c2ccc3[nH]c(-c4ccc5[nH]c(-c6ccc(O)cc6)nc5c4)nc3c2)CC1 [pibenzimol] (10 µM) | 0.0018 | 110% (inactive) |
| Cc1ccc(Cl)c(OCC(O)CNC(C)(C)C)c1 (stereo unspecified) [bupranolol] (10 µM) | -0.00864 | 111% (inactive) |
| CC(=O)Oc1ccc(C(c2ccc(OC(C)=O)cc2)c2ccccn2)cc1 [bisacodyl] (10 µM) | 0.261 | 85.5% (inactive) |
